Test results reported in PubChem BioAssay (EPA / NIEHS).
Values joined by “and” are separate entries in the source; they are usually repeats but may differ in a detail not shown here. Equal values may be shown once. Some structures have more than one record in an assay (separate samples or runs), and their calls can disagree. Active and inactive are the calls of the source. Rule for the calls: active = hit-call score of the fitted dose curve at least 0.9, where 1 is the maximum; inactive = score below 0.9.

Key:
Conditions in all cases: mRNA level, 48 h; actives raise or lower the signal
[1] = read-out: Glutathione S-transferase M3 (GSTM3), GSTM3 (gene 2947); experiment: LTEA_HepaRG_GSTM3: Life Technologies and Expression Analysis (LTEA) Assay for Glutathione S-transferase M3 (GSTM3) using HepaRG (AID 2283501)
Outline: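 Differentiated human HepaRG cells were exposed in duplicate for 48 h in serum-free induction medium, 8 points from 100 uM top in half-log steps, 0.5% DMSO. GSTM3 mRNA was measured by TaqMan qRT-PCR, normalized to ACTB, GAPDH and POLR2A; bidirectional fit versus DMSO.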

[2] = read-out: Heat shock 70 kDa protein 1 (HSPA1A), gene 3303; experiment: LTEA_HepaRG_HSPA1A: Life Technologies and Expression Analysis (LTEA) Assay for Heat shock 70 kDa protein 1 (HSPA1A) using HepaRG (AID 2283502)
Outline: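 Cells were plated and cultured for 48 h, then switched to serum-free induction medium. Chemicals were added at eight half-log concentrations up to 100 uM for 48 h. RNA was then isolated and HSPA1A measured by qRT-PCR with bidirectional curve fitting against DMSO.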

[3] = read-out: Hypoxia-inducible factor 1-alpha (Homo sapiens) (UniProt Q16665); experiment: LTEA_HepaRG_HIF1A: Life Technologies and Expression Analysis (LTEA) Assay for Hypoxia-inducible factor 1 (HIF1A) Trancription factor using HepaRG (AID 2283503)
Outline: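 HIF1A transcript level read by qRT-PCR (ACTB, GAPDH, POLR2A normalization) after 48 h chemical exposure of HepaRG cultures. Eight half-log concentrations, top 100 uM, 0.5% DMSO vehicle, duplicates; bidirectional curve fit against DMSO baseline.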

[4] = read-out: 3-Hydroxy-3-Methylglutaryl-CoA Synthase 2 (HMGCS2), HMGCS2 (gene 3158); experiment: LTEA_HepaRG_HMGCS2: Life Technologies and Expression Analysis (LTEA) Assay for 3-Hydroxy-3-Methylglutaryl-CoA Synthase 2 (HMGCS2) using HepaRG (AID 2283504)
Outline: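 Human HepaRG cells in serum-free induction medium were exposed in duplicate for 48 h to 8-point half-log series from 100 uM top in 0.5% DMSO. HMGCS2 mRNA measured by TaqMan qRT-PCR, normalised to ACTB, GAPDH, POLR2A; bidirectional fit versus DMSO.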

HGF (gene 3082) = experiment: LTEA_HepaRG_HGF: Life Technologies and Expression Analysis (LTEA) Assay for Hepatocyte Growth Facto (HGF) using HepaRG (AID 2283505)
Outline: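 Differentiated HepaRG cells in serum-free induction medium exposed 48 h in duplicate, 8 half-log concentrations from 100 uM in 0.5% DMSO. HGF mRNA by qRT-PCR, normalised to ACTB, GAPDH, POLR2A; bidirectional fitting.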

[5] = read-out: Intercellular Adhesion Molecule 1 (ICAM1), ICAM1 (gene 3383); experiment: LTEA_HepaRG_ICAM1: Life Technologies and Expression Analysis (LTEA) Assay for Intercellular Adhesion Molecule 1 (ICAM1) using HepaRG (AID 2283507)
Outline: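 Differentiated human HepaRG cells in serum-free induction medium exposed 48 h in duplicate to 8 half-log concentrations (top 100 uM, 0.5% DMSO). ICAM1 mRNA quantified by TaqMan qRT-PCR, normalized to ACTB, GAPDH and POLR2A; bidirectional fitting versus DMSO.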

[6] = read-out: Insulin-like growth factor-binding protein 1 (IGFBP1), IGFBP1 (gene 3484); experiment: LTEA_HepaRG_IGFBP1: Life Technologies and Expression Analysis (LTEA) Assay for Insulin-like growth factor-binding protein 1 (IGFBP1) using HepaRG (AID 2283508)
Outline: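 HepaRG cells, plated 48 h then switched to serum-free induction medium, exposed in duplicate for 48 h to 8-point half-log series from 100 uM in 0.5% DMSO. mRNA measured by qRT-PCR, normalized to ACTB/GAPDH/POLR2A; bidirectional fit versus DMSO.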

[7] = read-out: Interleukin 6 (IL6), IL6 (gene 3569); experiment: LTEA_HepaRG_IL6: Life Technologies and Expression Analysis (LTEA) Assay for Interleukin 6 (IL6) using HepaRG (AID 2283509)
Outline: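 Changes in IL6 mRNA, up or down relative to 0.5% DMSO controls, were derived from concentration-response curves in human HepaRG cells treated for 48 h at up to 100 uM, with ACTB, GAPDH and POLR2A as normalizers.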

[8] = read-out: Interleukin 6 Receptor (IL6R), IL6R (gene 3570); experiment: LTEA_HepaRG_IL6R: Life Technologies and Expression Analysis (LTEA) Assay for Interleukin 6 Receptor (IL6R) using HepaRG (AID 2283510);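 for AC50: TaqMan qRT-PCR signal normalized to ACTB GAPDH and POLR2A housekeeping genes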
Outline: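 Cells were thawed, plated and cultured 48 h, then medium was changed to serum-free induction medium. Chemicals were added in duplicate (100 uM top, half-log steps, 0.5% DMSO) for 48 h. Lysates were analyzed by qRT-PCR for IL6R expression.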

[9] = read-out: Insulin Like Growth Factor 1 (IGF1), IGF1 (gene 3479); experiment: LTEA_HepaRG_IGF1: Life Technologies and Expression Analysis (LTEA) Assay for Insulin Like Growth Factor 1 (IGF1) using HepaRG (AID 2283506)
Outline: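 Cells are thawed, plated and cultured 48 h, then exposed in duplicate to chemical (highest 100 uM, half-log steps, 0.5% DMSO) for another 48 h. Total RNA is analysed by Fluidigm qRT-PCR for IGF1 expression relative to vehicle.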

Measured: AC50

Hypoxia-inducible factor 1-alpha (Homo sapiens), sequence (Q16665 whole entry, looked up): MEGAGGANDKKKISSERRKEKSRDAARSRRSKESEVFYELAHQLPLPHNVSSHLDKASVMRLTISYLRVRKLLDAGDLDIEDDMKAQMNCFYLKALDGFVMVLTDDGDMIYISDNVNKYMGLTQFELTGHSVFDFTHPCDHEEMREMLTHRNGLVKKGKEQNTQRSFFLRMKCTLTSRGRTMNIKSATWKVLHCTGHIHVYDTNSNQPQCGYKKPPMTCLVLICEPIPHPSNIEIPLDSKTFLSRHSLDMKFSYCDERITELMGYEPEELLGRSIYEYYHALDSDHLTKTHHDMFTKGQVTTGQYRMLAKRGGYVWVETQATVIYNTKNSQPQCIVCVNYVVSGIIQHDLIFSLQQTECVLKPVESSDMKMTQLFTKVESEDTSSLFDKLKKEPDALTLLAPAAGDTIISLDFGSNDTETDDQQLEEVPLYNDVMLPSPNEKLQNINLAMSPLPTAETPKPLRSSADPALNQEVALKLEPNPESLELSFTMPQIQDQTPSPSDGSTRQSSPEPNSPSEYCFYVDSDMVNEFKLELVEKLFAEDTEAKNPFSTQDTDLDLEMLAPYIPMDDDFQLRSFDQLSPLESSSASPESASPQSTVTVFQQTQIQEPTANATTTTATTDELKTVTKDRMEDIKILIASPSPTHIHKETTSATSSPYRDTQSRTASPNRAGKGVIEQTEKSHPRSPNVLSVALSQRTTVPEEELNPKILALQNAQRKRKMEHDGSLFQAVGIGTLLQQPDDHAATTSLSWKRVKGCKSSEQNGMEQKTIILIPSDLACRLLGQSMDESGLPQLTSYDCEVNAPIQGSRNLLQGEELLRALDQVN

O=S(=O)(O)C(F)(F)C(F)(F)C(F)(F)C(F)(F)C(F)(F)C(F)(F)C(F)(F)C(F)(F)F
active: [2] 19.9 µM | [4] 83.8 µM and 92.2 µM and 81.5 µM | [6] 77.6 µM and 50 µM | [8] 82.9 µM and 90 µM
inactive: [1] | [2] | [3] | [4] | HGF (gene 3082) | [5] | [6] | [7] | [8]

COc1nn(CSP(=S)(OC)OC)c(=O)s1
not listed: [9]
inactive: all other assays above

CCC(C)(NC(=O)c1cc(Cl)c(C)c(Cl)c1)C(=O)CCl (stereo not given)
active: [1] 50.2 µM | [2] 89.2 µM | [4] 80.6 µM | HGF (gene 3082) 77.4 µM | [6] 80.8 µM
inactive: [3] | [5] | [7] | [8]

O=C(Nc1ccccc1)Nc1cnns1
active: [4] 73.7 µM | [9] 50 µM | [6] 83.5 µM
not listed: [7]
inactive: all other assays above

CC[C@H](C)[C@H]1O[C@]2(C=C[C@@H]1C)C[C@@H]1C[C@@H](C/C=C(\C)[C@@H](O[C@H]3C[C@H](OC)[C@@H](O[C@H]4C[C@H](OC)[C@@H](O)[C@H](C)O4)[C@H](C)O3)[C@@H](C)/C=C/C=C3\CO[C@@H]4[C@H](O)C(C)=C[C@@H](C(=O)O1)[C@]34O)O2 (tested in a mixture with another compound)
inactive: HGF (gene 3082)
active: [1] 9.57 µM | [2] 44.2 µM | [3] 19 µM | [4] 16.2 µM | [5] 13.6 µM | [6] 11.6 µM | [7] 18.6 µM | [8] 13.9 µM

CC1(c2ccc(Oc3ccccc3)cc2)OC(=O)N(Nc2ccccc2)C1=O (stereo not given)
active: [1] 50.2 µM | [2] 80.5 µM | [4] 12.5 µM | [5] 13.3 µM | [6] 13.4 µM | [7] 21.1 µM
inactive: [3] | HGF (gene 3082) | [8]

O=[N+]([O-])/N=C1\NCCN1Cc1ccc(Cl)nc1
active: [2] 25 µM | [4] 33.9 µM | [8] 39 µM
not listed: [9]
inactive: all other assays above

CNC(=O)Oc1ccccc1OC(C)C
not listed: [9]
inactive: all other assays above

CC1(C)C(C=C(Cl)Cl)C1C(=O)OC(C#N)c1ccc(F)c(Oc2ccccc2)c1 (stereo not given)
not listed: [9]
inactive: all other assays above

Oc1ccc(Cl)cc1Cc1ccccc1
active: [1] 91.9 µM | [4] 76.8 µM | HGF (gene 3082) 83.5 µM | [6] 75.2 µM and 88.5 µM | [8] 83.6 µM
inactive: [1] | [2] | [3] | [4] | HGF (gene 3082) | [5] | [6] | [7] | [8]

COP(=S)(OC)Oc1ccc([N+](=O)[O-])cc1
not listed: [9]
inactive: all other assays above

C#CCN1C(=O)COc2cc(F)c(N3C(=O)C4=C(CCCC4)C3=O)cc21
active: [9] 23.5 µM
inactive: all other assays above

Oc1cc(Cl)ccc1Oc1ccc(Cl)cc1Cl
inactive: [1] | [2] | [3] | [4] | HGF (gene 3082) | [5] | [6] | [7] | [8]
active: [3] 79 µM | [4] 82.8 µM | HGF (gene 3082) 51 µM | [6] 71.9 µM | [7] 81.3 µM | [8] 51 µM

CC(C)OC(=O)Nc1cccc(Cl)c1
inactive: all assays above

ClC1C(Cl)C(Cl)C(Cl)C(Cl)C1Cl (stereo not given)
active: [4] 25.4 µM
inactive: [1] | [2] | [3] | [4] | HGF (gene 3082) | [5] | [6] | [7] | [8]

O=S1OCC2C(CO1)C1(Cl)C(Cl)=C(Cl)C2(Cl)C1(Cl)Cl (stereo not given)
active: [4] 77.3 µM | [6] 83.4 µM | [8] 11.4 µM
not listed: [9]
inactive: all other assays above

Cc1[nH]c(=O)n(C(C)(C)C)c(=O)c1Cl
active: [6] 50 µM
not listed: [9]
inactive: all other assays above

CCOCN(C(=O)CCl)c1c(C)cccc1CC
active: [4] 81.2 µM | [6] 63 µM | [8] 50 µM
not listed: [9]
inactive: all other assays above

OCCOc1ccccc1
not listed: [9]
inactive: all other assays above

O=C(O)CCCOc1ccc(Cl)cc1Cl
inactive: all assays above

O=C(O)C(F)(F)C(F)(F)C(F)(F)C(F)(F)C(F)(F)C(F)(F)C(F)(F)F
inactive: [1] | [2] | [3] | HGF (gene 3082) | [9] | [5] | [6] | [7] | [8]
active: [2] 50 µM | [4] 15.2 µM and 7.54 µM
